Test system: E18 rat cortical neuron-glia co-culture
Test: fiber score / MBP score (myelination specific beyond OL differentiation) (ratio); higher = more myelination-specific MBP alignment
Conditions: 1 µM; treatment time: 8 days (DIV5-DIV13)
How it was run: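 Papain-dissociated primary E18 rat cortical co-cultures, plated at 20,000 cells/well on poly-d-lysine/laminin 96-well plates, were exposed to library compounds at 1 or 5 µM in myelination medium between DIV5 and DIV13. Following fixation in 4 % paraformaldehyde, cultures were stained for MBP, Olig2 and DAPI, and four 10X fields per well were analysed in duplicate wells. Values are the ratio of fiber score (continuous MBP fiber length per Olig2+ nucleus) to MBP score (thresholded MBP area × intensity per Olig2+ nucleus).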

Compared with `O=C(O)c1cc(=O)c2c(OCC(O)COc3cccc4oc(C(=O)O)cc(=O)c34)cccc2o1` [Cromolyn Sodium], `COC(=O)C1=C(C)NC(C)=C(C(=O)OCCN(C)Cc2ccccc2)C1c1cccc([N+](=O)[O-])c1` (stereo not given) [Nicardipine] is higher in “fiber score / MBP score” value: 0.501 for the first, 0.629 for the second.

Going from `CN1CCN2c3ncccc3Cc3ccccc3C2C1` (stereo not given) [Remergil] to `CC(COc1ccccc1Cc1ccccc1)N1CCCCC1` (stereo not given) [Benproperine], the “fiber score / MBP score” value falls from 0.819 to 0.726.

Going from `O=c1[nH]cnc2c1ncn2[C@H]1CC[C@@H](CO)O1` [2',3'-Dideoxyinosine] to `CC(=O)NC[C@H]1CN(c2ccc(N3CCOCC3)c(F)c2)C(=O)O1` [linezolid], the “fiber score / MBP score” value falls from 1.07 to 0.899.

First: COc1cc(C[C@@H](CO)[C@H](CO)Cc2ccc(O)c(OC)c2)ccc1O [Secoisolariciresinol]
Second: CCCC(=O)Nc1ccc(OCC(O)CNC(C)C)c(C(C)=O)c1 (stereo not given) [Acebutolol]
The “fiber score / MBP score” value of the first is higher: 0.879 for the first, 0.757 for the second.

Going from `Nc1nc(N)nc(-c2cc(Cl)ccc2Cl)n1` [Irsogladine] to `CCCOc1ccc(C(=O)OCCN(CC)CC)cc1N` [Proxymetacaine], the “fiber score / MBP score” value rises from 0.913 to 1.15.

Going from `C=CC1=C(C(=O)O)N2C(=O)[C@@H](NC(=O)/C(=N\OCC(=O)O)c3csc(N)n3)[C@H]2SC1` [Cefixime] to `CC(=O)OCC(=O)[C@@]12OC(C)(C)O[C@@H]1C[C@H]1[C@@H]3C[C@H](F)C4=CC(=O)C=C[C@]4(C)[C@@]3(F)[C@@H](O)C[C@@]12C` [Fluocinonide], the “fiber score / MBP score” value falls from 0.945 to 0.861.

First: CCc1cc(C(N)=S)ccn1 [Ethionamide]
Second: CC(C)(C)NCC(O)c1cc(O)cc(O)c1 (stereo not given) [Terbutaline]
The “fiber score / MBP score” value of the first is higher: 0.983 for the first, 0.31 for the second.

For `CC(C)(S)[C@@H](N)C(=O)O` [Penicillamine], the “fiber score / MBP score” value was 0.988.

— the supplement of paper PMC4840960
